Results: the supplement of paper PMC3334620
In all, about 33,000 sequences were measured (“E-score (-0.5 to 0.5)”: median about -0.021, highest 2% from about 0.32 on). For the sample, the highest values were picked, then their nearest neighbours and some sequences at random.

Each sequence was assayed against T1, Zap1 (UniProt P47043) (assay: PBM E-score (8-mer binding enrichment) (E-score (-0.5 to 0.5)); higher = stronger / more preferred TF binding). Settings: protein concentration: 200 nM; construct: GST-full length.
T1 sequence: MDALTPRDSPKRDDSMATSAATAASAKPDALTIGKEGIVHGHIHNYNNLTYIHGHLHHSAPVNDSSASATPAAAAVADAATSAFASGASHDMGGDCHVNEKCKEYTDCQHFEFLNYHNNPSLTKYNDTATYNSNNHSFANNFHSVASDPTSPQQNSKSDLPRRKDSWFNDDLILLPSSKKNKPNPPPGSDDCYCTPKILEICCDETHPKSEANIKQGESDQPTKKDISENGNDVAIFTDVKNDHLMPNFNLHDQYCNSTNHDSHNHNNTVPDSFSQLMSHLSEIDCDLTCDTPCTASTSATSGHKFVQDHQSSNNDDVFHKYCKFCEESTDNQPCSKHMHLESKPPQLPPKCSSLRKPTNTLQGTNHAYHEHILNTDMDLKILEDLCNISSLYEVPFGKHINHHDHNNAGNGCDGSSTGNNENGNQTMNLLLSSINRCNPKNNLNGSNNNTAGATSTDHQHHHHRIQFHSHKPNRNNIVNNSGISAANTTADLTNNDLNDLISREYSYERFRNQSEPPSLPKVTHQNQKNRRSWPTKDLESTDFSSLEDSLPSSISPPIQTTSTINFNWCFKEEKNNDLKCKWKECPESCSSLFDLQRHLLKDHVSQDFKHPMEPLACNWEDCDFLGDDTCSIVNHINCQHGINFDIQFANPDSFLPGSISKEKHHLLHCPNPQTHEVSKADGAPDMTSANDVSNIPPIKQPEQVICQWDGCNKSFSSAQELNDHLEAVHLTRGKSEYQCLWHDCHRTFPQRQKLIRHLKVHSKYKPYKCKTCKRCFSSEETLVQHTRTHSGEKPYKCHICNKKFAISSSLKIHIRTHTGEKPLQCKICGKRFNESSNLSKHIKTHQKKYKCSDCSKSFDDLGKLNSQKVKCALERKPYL
Method: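 Universal 'all 10-mer' protein binding microarrays (Agilent AMADID 015681) probed with GST-tagged S. cerevisiae TFs (full-length or DBD) made by in vitro transcription/translation (PURExpress), about 100-200 nM. Bound TF was detected with fluorescent anti-GST. Each ungapped 8-mer (which stands for itself and its reverse complement) is scored by the PBM enrichment score (E-score), a modified Wilcoxon-Mann-Whitney statistic from -0.5 to +0.5, computed with the Universal PBM Analysis Suite. Scale: above 0.35 generally sequence-specific binding.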

Row | Sequence | PBM E-score
1 | ACGATGCG | -0.223
2 | AGGGTCAT | 0.449
3 | GGTCAAGA | 0.242
4 | ACCCTTCG | 0.373
5 | ATCCTTAG | -0.192
6 | AATAACAG | 0.118
7 | CAGGAGGG | 0.143
8 | ACAATGCA | 0.0982
9 | AGGTCGTC | 0.0799
10 | CAGACAGG | -0.0636
11 | ATTCTTGA | 0.0771
12 | CTAACCAG | 0.146
13 | ATGTTATG | 0.158
14 | GGGTAACA | 0.334
15 | CACCTCTA | 0.22
16 | ATGTCATA | -0.0263
17 | GTGGGGTA | 0.368
18 | AACCCAAG | 0.346
19 | CCAGGTTC | -0.159
20 | AGGGTTAA | 0.461
21 | GGCCAGTA | 0.177
22 | CTGGGTAC | 0.305

Row | Sequence | PBM E-score
23 | CCGCAACC | 0.34
24 | GGAGGTAA | 0.289
25 | CTCTCACC | 0.0392
26 | GAGAGCTA | -0.305
27 | CTAGGTCA | 0.117
28 | AAAGGTCT | 0.238
29 | CCGAAGCA | -0.176
30 | CCAGGGAC | -0.163
31 | ACACCAGT | -0.0248
32 | GACCGCGA | 0.259
33 | CAGTATAA | 0.197
34 | ACGTCATA | -0.0571
35 | TACAGCCA | -0.0777
36 | GGGTCCAC | -0.0924
37 | CGATAACA | 0.131
38 | GATTCCTA | 0.0308
39 | ATGGGTAG | 0.238
40 | TAAGGTCA | 0.341
41 | GACCTTGA | 0.34
42 | ACAACCCG | 0.398
43 | CCAAGATC | -0.0112
44 | ATAAGGTC | 0.184

Row | Sequence | PBM E-score
45 | AGGGGGTA | 0.0442
46 | AAAGGACA | 0.177
47 | ACGGGTCA | 0.223
48 | ATCGAATG | -0.106
49 | AAGGTTCT | 0.327
50 | AGTGGAAG | -0.204
51 | CCCTCTGA | 0.0399
52 | AGAGGGTA | 0.29
53 | ACGAGAGT | -0.197
54 | GCACCTTA | 0.112
55 | GCGGGTAC | 0.256
56 | TAAACCGA | -0.0627
57 | CACCCCTC | 0.239
58 | AAGGGTTC | 0.339
59 | CGCGGTGA | 0.144
60 | ACACTTCT | -0.0698
61 | AACTAACC | 0.333
62 | AAGATGCA | 0.0988
63 | CACCCTCC | 0.326
64 | GTTCAAAA | 0.0198
65 | CCCTAAGG | 0.402
66 | CACCCTCG | 0.234

Row | Sequence | PBM E-score
67 | ACTCTTGC | 0.0703
68 | CCCCTGAG | -0.0275
69 | AAGGTCAA | 0.279
70 | CCAGGGTA | 0.323
71 | CCAACTAC | 0.0442
72 | AGTCTGAT | -0.0553
73 | TAACCGTA | 0.31
74 | AGTAAGAT | -0.0474
75 | GTAACCCA | 0.468
76 | CCACCCTC | 0.358
77 | AGTAAACC | 0.177
78 | ACTAACTG | 0.126
79 | CTAGGGAC | -0.0705
80 | AAACCCTT | 0.272
81 | TCCTCACA | 0.0409
82 | ACCCCATG | 0.255
83 | AAGTCACA | -0.034
84 | GACAACCC | 0.35
85 | CATGACGC | -0.108
86 | CGTCACGA | -0.0348
87 | GCCAGAAC | -0.226
88 | ACAAGGGT | 0.387
